# Records with an inconclusive call do not appear. Calls of active or inactive are those of the source. Rule for the calls: active = hit-call score of the fitted dose curve at least 0.9, where 1 is the maximum; inconclusive = response in the unintended direction; inactive = score below 0.9.
# Read-out: sulfotransferase (SULT2A), SULT2A1 (gene 6822)
# Assay: CLD_SULT2A_48hr: CellzDirect (CLD) Gene Expression Assay for sulfotransferase (SULT2A) at 48 hours (AID 2283710);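 note: hits raise SULT2A1 transcript above the 0.2% DMSO vehicle baseline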
# Protocol: CLD_48hr is a cell-based, multiplexed-readout assay that uses hepatocyte, a human liver primary cell, with measurements taken at 48 hours after chemical dosing in a 96-well plate.CLD_SULT2A_48hr is one of 16 assay component(s) measured or calculated from the CLD_48hr assay. It is designed to make measurements of mRNA induction, a form of inducible reporter, as detected with chemiluminescence signals by Quantitative Nuclease Protection Assay (qNPA) technology.Data from the assay component CLD_SULT2A_48hr was analyzed at the endpoint, CLD_SULT2A_48hr, in the positive analysis fitting direction relative to DMSO as the negative control and baseline of activity. Using a type of inducible reporter, gain-of-signal activity can be used to understand changes in the reporter gene as they relate to the gene SULT2A1. Furthermore, this assay endpoint can be referred to as a primary readout. To generalize the intended target to other relatable targets, this assay endpoint is annotated to the transferase intended target family, where subfamily is sulfotransferase.
# Human hepatocyte cultures were treated daily for two consecutive days with fresh dosing solutions containing appropriate concentrations of the 320 ToxCast chemicals (chemical identities were blinded to CellzDirect and other ToxCast collaborators), vehicle control (0.2% DMSO), and positive control inducers as summarized in Table 1. Due to the large number of treatment groups and chemicals examined, the ToxCast chemicals were divided into two groups (spanning two independent cultures of hepatocytes from separate donor preparations (Hu778: ToxCast plates 1 and 2; Hu776: ToxCast plates 3 and 4). Each preparation of human hepatocyte cultures was treated with respective vehicle control, medium only control, set of six positive controls/reference chemicals for the five hepatic receptor pathways, and a subset of eight of the ToxCast chemicals (indoxacarb, pyrithiobac-sodium, norflurazon, cyhalofop-butyl, methomyl, thiram, acetochlor, and propiconazole). These replicate data, coupled with internal replicates designed within the blinded ToxCast chemical library, provided additional data to evaluate interindividual differences between hepatocyte preparations and their potential impact on chemical profiles.Cell morphology and integrity were evaluated using phase-contrast microscopy as an indicator of hepatocyte cell health (Tyson & Green, 1987). Cultures for each treatment group (i.e., media, vehicle [0.2% DMSO], positive control inducers [multiple concentrations], and the ToxCast chemicals [multiple concentrations]) were observed and cell morphology was assessed relative to vehicle control cultures at each harvest time point (0, 6, 24, or 48 h). […] Images were evaluated at the conclusion of the study to assess changes in cell integrity and account for the effects of chemical exposure on uncharacteristic changes in concentration-dependent gene expression profiles. The results from these determinations of apparent cytotoxicity were annotated (yes/no) alongside the corresponding qNPA data for reference.At the conclusion of each treatment period, hepatocyte cultures (96-well) were washed with 1 volume of HBSS, lysed by addition of 25 ul ArrayPlate lysis buffer (HTG, Tucson, AZ), and 70 ul/well of Denaturation Oil, denatured by incubation at 95C for 10 min, and frozen at approximately -70C until analysis by nuclease protection assay (qNPA) (Roberts et al., 2007). For qNPA analysis, cell lysates were thawed at 50C for approximately 30 min, qNPA probes were added, and samples were incubated at 95C for 10 min to begin the detection process by denaturing the target RNA, dissociating the duplexes and secondary structure hybridization. At the conclusion of the hybridization period, S1 nuclease reagent was added to each sample to digest all nonprotected nucleotides at 50C for 60-90 min. […]
SMILES,outcome,AC50
COC(=O)NS(=O)(=O)c1ccc(N)cc1,inactive,
COC(=O)NC(=S)Nc1ccccc1NC(=S)NC(=O)OC,inactive,
Cn1c(-c2ccccc2)cc(-c2ccccc2)[n+]1C,inactive,
N#Cc1c(Cl)cccc1Cl,inactive,
Cc1c(COC(=O)[C@@H]2[C@H](/C=C(\Cl)C(F)(F)F)C2(C)C)cccc1-c1ccccc1,,5.45 µM (active)
N#CN=C1SCCN1Cc1ccc(Cl)nc1,inactive,
CC(C)N1C(=O)N(c2ccccc2)CSC1=NC(C)(C)C,,33.1 µM (active)
COP(=O)(OC)O/C(C)=C/C(=O)N(C)C,inactive,
CC1(C)CON(Cc2ccccc2Cl)C1=O,inactive,
CS(=O)(=O)c1ccc(C(=O)C2C(=O)CCCC2=O)c([N+](=O)[O-])c1,inactive,
O=P(O)(O)CCCl,inactive,
CCCN(CC)CC1COC2(CCC(C(C)(C)C)CC2)O1 (stereo not given),,0.0474 µM (active)
CS(=O)(=O)c1cc(C(F)(F)F)ccc1C(=O)c1cnoc1C1CC1,inactive,
CC(C)Nc1nc(Cl)nc(NC(C)C)n1,inactive,
CC(C)N1C(=O)c2ccccc2NS1(=O)=O,inactive,
Nc1cnn(-c2ccccc2)c(=O)c1Cl,inactive,
CCNP(=S)(OC)O/C(C)=C/C(=O)OC(C)C (stereo not given),inactive,
Nc1c(Cl)c(F)nc(OCC(=O)O)c1Cl,inactive,
CCOP(=S)(OCC)Oc1nc(Cl)n(C(C)C)n1,inactive,
CCNC(=O)NC(=O)C(C#N)=NOC,inactive,

SMILES,outcome,AC50
OC(c1ccc(Cl)cc1)(c1ccc(Cl)cc1)C(Cl)(Cl)Cl,inactive,
CC1(C)CCC(=Cc2ccc(Cl)cc2)C1(O)Cn1cncn1 (stereo not given),inactive,
CCCCC(O)(Cn1cncn1)c1ccc(Cl)cc1Cl (stereo not given),inactive,
O=C1C2CC=CCC2C(=O)N1SC(Cl)(Cl)Cl (stereo not given),inactive,
Clc1cccc(C(Cl)(Cl)Cl)n1,inactive,
CCOP(=O)(OCC)Oc1nc(Cl)c(Cl)cc1Cl,inactive,
C=C(C)CN(CC)c1c([N+](=O)[O-])cc(C(F)(F)F)cc1[N+](=O)[O-],inactive,
Cc1cc(C)nc(Nc2ccccc2)n1,inactive,
CC1(C)C(C(=O)OC(C#N)c2cccc(Oc3ccccc3)c2)C1(C)C (stereo not given),inactive,
CC1(C)C(C=C(Cl)Cl)C1C(=O)OC(C#N)c1cccc(Oc2ccccc2)c1 (stereo not given),inactive,
CCCC(=NOCC)C1=C(O)CC(CC(C)SCC)CC1=O (stereo not given),inactive,
CCOc1nc(F)cc2nc(S(=O)(=O)Nc3c(Cl)cccc3Cl)nn12,inactive,
CCOC(=O)C(C)OC(=O)c1cc(Oc2ccc(C(F)(F)F)cc2Cl)ccc1[N+](=O)[O-] (stereo not given),,4.61 µM (active)
Cc1cnc(C2=NC(C)(C(C)C)C(=O)N2)c(C(=O)O)c1 (stereo not given),inactive,
CC(C)=CC1C(C(=O)OCc2coc(Cc3ccccc3)c2)C1(C)C (stereo not given),inactive,
COc1cc(Cl)c(OC)cc1Cl,inactive,
COP(=S)(OC)Oc1ccc([N+](=O)[O-])c(C)c1,inactive,
CCC(C)n1c(=O)[nH]c(C)c(Br)c1=O (stereo not given),inactive,
O=C(Nc1ccccc1-c1ccc(Cl)cc1)c1cccnc1Cl,inactive,
CC(C)(C)C(=O)C(Oc1ccc(Cl)cc1)n1cncn1 (stereo not given),inactive,

# Reference: PubChem BioAssay (EPA / NIEHS)
